Pf growth 48h: P. falciparum growth inhibition at 48 hours (one generation); 310,000 compounds, 5.9% hits; P. falciparum luciferase growth in erythrocytes, 48 h; Potency, µM (highest dose often 28.7 µM), for the others: top-dose activity change, negative = inhibition, most hits filed as inhibitors
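Luciferase-expressing parasites in RBCs, 2% Hct / 0.1% parasitemia final; RPMI 1640 + 0.5% Albumax; 37 C, 5% CO2, one generation; luminescence read-out, lower signal = inhibition.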
AMA1-RON2 inh: AMA1-RON2 (P. falciparum) interaction inhibition | AlphaScreen AMA1-biotinylated RON2 peptide binding | Potency, µM (highest dose often 58.2 µM), without a hit: at the top dose activity change, negative = inhibition, most hits filed as inhibitors | 360,000 compounds, 0.2% hits;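 further: 0% = vehicle wells and -100% = peptide control; nearly all actives have a fitted effect of over 45% in size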
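AMA1 (3D7) with his tag at 25 nM final met compounds first, then biotinylated RON2 peptide at 25 nM; detection used donor plus acceptor beads, 10 µg/mL apiece, read by AlphaScreen after 30 min at room temperature.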
HCV inhibitor: inhibitors of hepatitis C virus infection | 340,000 compounds, 3.4% hits | Huh7.5.1 HCVcc-Cre infection, luciferase reporter, 44 h | Potency, µM (titrated, usually from 41.8 µM), for the others: at the highest dose activity change, negative = inhibition, actives largely listed as inhibitors
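Antiviral activity was scored by luciferase reporter output from cells infected with HCVcc-Cre (~0.5 moi) in presence of compound, 44 h infection period, cells seeded 1,000/well 4 h prior.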
Pf growth 96h: P. falciparum growth inhibition at 96 hours; P. falciparum luciferase reporter growth, 96 h; Potency, µM (top dose mostly 28.7 µM), for the others: at the top dose activity change, negative = inhibition, hits mostly inhibitors; 320,000 compounds, 6.9% hits; AID 504834
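Parasite growth measured via integrated firefly luciferase reporter in P. falciparum. Infected erythrocytes at 2% hematocrit, 0.05% parasitemia final were treated 96 hours at 37 C under 5% CO2, and luminescence was read.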
The depositor's hits bear a star; ? = inconclusive; . = no result given; [ ] = another dose, or the depositor's remark. An excerpt weighted towards active compounds, which were near 11% of everything screened. The call rests on the fitted dose curve; in most records, active means well fitted curve in the direction sought with a large enough effect; inconclusive means small, poorly fitted or top-dose-only effect, or another doubt; inactive means no such curve, though single readings can be large; an effect the other way counts as inactive or inconclusive. Unless noted, on the % scale 0 is the no-effect control and ±100 the full control effect; potency means the concentration at half of the fitted maximal effect.

SMILES	Pf growth 48h	AMA1-RON2 inh	HCV inhibitor	Pf growth 96h
Cc1cc(/C=N\NC(=O)CC(=O)NC2CCCCC2)c(C)n1-c1cccc(Cl)c1Cl	-6%	-3%	5%	8.3µM*
CCN(CC(=O)Nc1ccc(NC(C)=O)cc1)C(=O)c1cccc(S(=O)(=O)N2c3ccccc3CC2C)c1 (stereo not given)	?	-4%	19%	?
O=C(CSc1nnc(NC(=O)c2ccccc2Cl)s1)Nc1ccc2c(c1)oc1ccccc12	108%	.	9%	?
CC1(C)C2CC=C(/C=N/NC(=S)Nc3cccnc3)C1C2 (stereo not given)	?	38%	5%	?
CC(=O)CC(=O)NC(=NC1CCCCC1)Nc1nc(C)cc(C)n1	?	1%	11µM*	.
CN(CC(=O)NCc1ccco1)S(=O)(=O)c1ccc(F)cc1	15%	-1%	-8%	15%
COC(=O)c1ccc(CNC(=O)c2ccc(S(=O)(=O)N3CCCC(C)C3)cc2)cc1 (stereo not given)	13µM*	1%[11.6 µM]	-30%	?
CN(C)S(=O)(=O)c1cccc(NC(=O)CCNC(=O)c2ccccc2Cl)c1	-14%	3%[11.6 µM]	-1%	-47%
COc1ccc(CCNC(=O)c2ccc([N+](=O)[O-])cc2Cl)cc1OC	.	17%	-23%	.
COc1ccccc1C1(O)CCN(CC(=O)Nc2nc(-c3ccccc3)cs2)CC1	-2%	21%	10µM*	-19%
CN(C1=C(N2CCCCC2)C(=O)c2ccccc2C1=O)c1ccccc1	8.3µM*	9.5µM*	13µM*	.
O=C(CSc1ncnc2sc3c(c12)CCCCC3)NCc1ccco1	-1%	-15%	11µM*	.
O=C(O)CCCNS(=O)(=O)c1cccc2nsnc12	8%	4%	8%	?
C=C(C(=O)c1ccccc1)C(CC(=O)c1ccccc1)c1ccccc1 (stereo not given)	?	1%	13µM*	0%
CC(C)Sc1nc2c(c(=O)[nH]c(=O)n2C)n1Cc1ccc(Cl)cc1	?	0%	?	13µM*
COc1cccc(-n2c(N)c(C(=O)Nc3c(C)n(C)n(-c4ccccc4)c3=O)c3nc4ccccc4nc32)c1	?	-6%	4%	-23%
CC1CN(CCc2ccccc2)c2nc3c(c(=O)n(C)c(=O)n3C)n2C1 (stereo not given)	-8%	0%	20%	?
O=C1NCCCN1C1OC(CO)C(O)C1O (stereo not given)	.	0%	.	.
CCOc1ccc(Oc2nc(Nc3ccc(C)cc3)nc(N(C)C)n2)nn1	3%	1%	11µM*	.
O=c1oc2ccccc2c(NC2CCCCC2)c1NS(=O)(=O)c1ccc(Br)cc1	13%	-5%	-4%	10µM*
CCN(CC)CCCN(C(=O)c1cccc(C)c1)c1nc(-c2ccc(OC)cc2)cs1	?	-6%	4%	4.1µM*
CC(CC(=O)NC1CCCCC1)S(=O)(=O)c1ccc2c(c1)NC(=O)CO2 (stereo not given)	8%	12%	8%	13µM*
CCC(=O)Nc1nc(C)c(-c2csc(Nc3cccc(C(=O)O)c3)n2)s1	98%	-25%	5%	?
CC1=C(C(=O)Nc2ccccc2)C(c2cccnc2)n2nc(-c3cccnc3)nc2N1 (stereo not given)	-14%	-3%	10%	23%
O=C(Nc1ccnn1C1CCN(C(=O)c2cccc(C(F)(F)F)c2)CC1)C1CC1	-3%	7%	8%	?
SMILES	Pf growth 48h	AMA1-RON2 inh	HCV inhibitor	Pf growth 96h
O=C(O)CC(NC(=O)CC(c1ccccc1)c1ccccc1)c1cccc([N+](=O)[O-])c1 (stereo not given)	19%	-3%	16%	2%
O=C1c2ccccc2C(Nc2ccc(S(=O)(=O)N3CCOCC3)cc2)N1c1ccccn1 (stereo not given)	.	18%	?	7.4µM*
Clc1ccccc1-c1nnc2n1-c1ccccc1SC2	?	1%	-6%	?
COc1ccc(C(=O)Nc2ccc(NC(=O)C3CC3)nc2)cc1	9%	15%	3%	10µM*
O=C(NCCc1ccc(F)cc1)C(=O)NCC1CCCN1S(=O)(=O)c1cccs1 (stereo not given)	13µM*	-9%	?	?
CSc1nnc2c3c4c(sc3c(=O)n(-c3ccccc3)n12)CC(C)(C)OC4	0.74µM*	19%	15%	.
CCCCCC(=O)N1CC2(CC(c3cccc(NC(=O)COc4ccc(Cl)cc4)c3)=NO2)C[C@@H]1C(N)=O (stereo not given in full)	10µM*	5%	?	13µM*
Cc1ccc2cc3cc(C(=O)NCCCN4CCCC4=O)oc3nc2c1	2.6µM*	6%	?	?
O=C(Cc1ccc(Cl)cc1)NNC(=S)NC(=O)c1cccnc1	-66%	107%	5%	4.1µM*
Cc1c(C)c2cc(Cl)c(OCC(=O)NC3CC(C)(C)NC(C)(C)C3)cc2oc1=O	?	-10%	?	?
CCOc1ccccc1/C=C/c1onc(C)c1S(=O)(=O)N1CCC(C(=O)NC(C)C)CC1	?	-2%	?	57%
COc1ccccc1N1CCN(C(=O)CCCn2nc(C)c([N+](=O)[O-])c2C)CC1	5%	-7%	0%	10µM*
NC(=O)c1cc(C(=O)c2ccc(Cl)cc2)c[nH]1	20%	-7%	11%	56%
Cc1cc(C(=O)CN2C(=O)NC3(CCCCC3C)C2=O)c(C)n1Cc1cccs1 (stereo not given)	18%	-12%	?	-28%
Cc1cc(C)c2c(c1)-c1c(ssc1=S)C(C)(C)N2C(=O)CN1C(=O)c2ccccc2C1=O	-113%	2%	?	?
O=C(C1=C[C@H](c2coc3ccccc3c2=O)C[C@H](OCCCCO)O1)N1CCN(Cc2ccccc2)CC1	?	-3%	13%	?
CC(C)CNC(=O)COC(=O)CNC(=O)c1cc(Cl)cc([N+](=O)[O-])c1	14%	10%	14%	4%
CC(=O)Nc1sc(N/N=C/c2ccc(C)cc2)nc1-c1ccc(C)cc1	?	17%	-24%	?
CCOCCCNC(=S)N1C2CCC1CC(NC(=O)NC13CC4CC(CC(C4)C1)C3)C2 (stereo not given)	4.7µM*	-5%	10%	3.7µM*
CC1CCN(CC(=O)N2c3ccccc3CC2C)CC1 (stereo not given)	11%	14%	5%	0.59µM*
COc1cccc(Cn2cnc3c(NS(=O)(=O)c4ccc(Cl)cc4)c(C)c(C)cc32)c1	13µM*	7%	4%	4.7µM*
CCC(=O)Nc1cccc(C2=NOC3(C2)C[C@@H](C(N)=O)N(C(=O)c2ccccc2C(=O)c2ccccc2)C3)c1 (stereo not given in full)	?	14%	2%	?
Nc1nonc1-n1nnc(C(=O)N/N=C/c2ccc3c(c2)OCO3)c1CSc1ccccc1	29%	-6%	-9%	1%
O=C(COC(=O)c1cc(S(=O)(=O)N2CCCCC2)ccc1Cl)NC1CCCCC1	.	2%	.	.
CCOCCCN(Cc1ccco1)S(=O)(=O)c1csc(C(N)=O)c1	20%	6%	11%	13µM*
COc1ccc(NC(=S)N2CCN(S(=O)(=O)c3ccccc3)CC2)cc1	9%	-8%	12%	10µM*
COc1ccc2[nH]c(=O)c(CN(Cc3cccnc3)C(=O)Nc3ccccc3)cc2c1	?	5%	-1%	?

High-throughput results: PubChem BioAssay, National Center for Advancing Translational Sciences (NCATS)
